NPSR antag: qHTS Assay for Antagonists of the Neuropeptide S Receptor: cAMP Signal Transduction. Q6W5P4. Potency, µM (series often up to 38.3 µM), for the others: at the top dose activity change, negative = inhibition, most hits filed as inhibitors. hit rate 1% among 220,000. CHO-NPSR cells, cAMP TR-FRET, antagonist mode; note: nearly all actives have a fitted effect of over 50% in size
Tb PFK block: qHTS Assay to Find Inhibitors of T. brucei phosphofructokinase | ATP-dependent 6-phosphofructokinase (Trypanosoma brucei brucei), O15648 | T. brucei PFK, ADP-Glo luminescence | Potency, µM (doses to about 57.5 µM), inactives show at the highest dose activity, negative = inhibition, usual class: inhibitors | hit rate 0.17% among 330,000;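 note: 0% = uninhibited 1x PFK enzyme wells and -100% = no-enzyme wells; nearly all actives have a fitted effect of over 60% in size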
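Activity is normalized to no-enzyme wells (full inhibition) and 1.25 nM enzyme wells (no inhibition). Reaction: 0.5 mM F6P, 0.1 mM ATP, 45 min RT, ADP-Glo luminescence; concentration-response curves fitted and classed by quality.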
MBNL1 CUG block: qHTS Assay for Inhibitors of MBNL1-poly(CUG) RNA binding | hit rate 0.036% among 280,000 | TR-FRET MBNL1-His/biotin-(CUG)12 binding, 665/545 ratio | Potency, µM (highest dose often 57.5 µM), inactives show at the top dose activity change, negative = inhibition, actives largely listed as inhibitors | AID 2675, 2010; active = well fitted inhibition curve with a large enough effect in the signal ratio, with a control signal flat, not every such curve was filed as active; inconclusive = small, poorly fitted or top-dose-only effect, or effect the other way, or a change in a side signal; inactive = no such curve, though single readings can be large or run the other way; the % refers to the signal ratio
Target sequence (Q9NR56 whole entry, looked up): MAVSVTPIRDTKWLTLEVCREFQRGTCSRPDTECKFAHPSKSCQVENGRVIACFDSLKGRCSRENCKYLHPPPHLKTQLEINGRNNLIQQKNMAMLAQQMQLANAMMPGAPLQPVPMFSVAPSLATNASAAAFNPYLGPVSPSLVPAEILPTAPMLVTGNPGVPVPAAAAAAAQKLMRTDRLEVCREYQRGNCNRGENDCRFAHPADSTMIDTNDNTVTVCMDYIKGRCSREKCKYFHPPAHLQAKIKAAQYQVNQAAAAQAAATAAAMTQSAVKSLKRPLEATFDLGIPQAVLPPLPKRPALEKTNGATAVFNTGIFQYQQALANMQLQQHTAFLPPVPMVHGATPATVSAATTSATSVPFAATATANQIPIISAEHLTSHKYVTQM
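Compounds (final 92 nM to 58 uM) are added to His-tagged MBNL1 and biotin-(CUG)12, then terbium anti-His antibody and streptavidin-XL665 (5 nM final). After 60 min at room temperature, the 665/545 nm ratio is read.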
RGS12 GoLoco inh: qHTS Assay for Inhibitors of RGS12 GoLoco Motif Activity (Red Fluorophore); Guanine nucleotide-binding protein G(i) subunit alpha-1 (Homo sapiens), P63096; Gai1:RGS12 GoLoco peptide FP, rhodamine, 10 min; Potency, µM (titrated, usually from 61.6 µM), for the others: top-dose activity, negative = inhibition, most hits filed as inhibitors; hit rate 0.44% among 230,000; active = well fitted inhibition curve with a large enough effect, not every such curve was filed as active; inactive = no such curve, though single readings can be large or run the other way; note: nearly all actives have a fitted effect of over 30% in size
Target sequence (P63096 whole entry, looked up): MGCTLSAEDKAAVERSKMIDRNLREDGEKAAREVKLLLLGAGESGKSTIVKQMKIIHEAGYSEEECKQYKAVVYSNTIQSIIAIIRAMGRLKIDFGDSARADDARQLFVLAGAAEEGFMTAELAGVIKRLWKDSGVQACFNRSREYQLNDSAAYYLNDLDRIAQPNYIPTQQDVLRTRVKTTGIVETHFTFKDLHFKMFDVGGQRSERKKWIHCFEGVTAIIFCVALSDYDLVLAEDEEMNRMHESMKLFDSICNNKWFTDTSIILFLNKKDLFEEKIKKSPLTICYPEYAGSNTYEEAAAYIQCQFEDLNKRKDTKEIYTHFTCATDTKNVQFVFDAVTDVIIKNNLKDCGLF
IMPase Li cell: qHTS Assay for Identifying the Cell-Membrane Permeable IMPase Inhibitors: Potentiation with Lithium; CHO-M1 cells, IP1 TR-FRET (IP-One), carbachol + lithium; Potency, µM (highest dose often 59.4 µM), for the others: at the highest dose activity, negative = IMPase inhibition, hits mostly inhibitors; hit rate 0.35% among 210,000;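 note: IP1 builds up when IMPase is blocked and the TR-FRET signal falls; plate controls were basal vehicle for no effect and high inhibitor control for full effect; nearly all actives have a fitted effect of over 50% in size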
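Readout is a homogeneous TR-FRET IP1 immunoassay (Ex 320, Em 665 and 620), where raised cytosolic IP1 lowers signal. Cells were CHO-M1 treated 30 min at 37C with test compounds plus a little lithium; AC50 values came from Hill-equation fitting.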
An asterisk follows results filed as active; ? = inconclusive; nt = not tested or not shown; [ ] = dose if it differs, or a comment. Only a selection was taken, and hits are over-represented in it overall. Unless noted, calls come from the whole dose curve; as a rule, active = well fitted curve in the direction sought with a large enough effect; inconclusive = small, poorly fitted or top-dose-only effect, or another doubt; inactive = no such curve, though single readings can be large; an effect the other way counts as inactive or inconclusive. Unless noted, % is set by controls: 0 for no effect and ±100 for the full control effect; potency is the fitted concentration of half-maximal effect.

SMILES	NPSR antag	Tb PFK block	MBNL1 CUG block	RGS12 GoLoco inh	IMPase Li cell
O=C1C(Nc2ccc(O)cc2)=C/C(=N/S(=O)(=O)c2cccs2)c2ccccc21	6.3µM*	-8%	?	-2%	50%
COc1cccc([C@@H]2Oc3ccc(OC)cc3C[C@H]2O)c1	nt	nt	nt	1%	10%
CNC[C@H](NC[C@@H](NCCCc1ccccc1)c1ccccc1)[C@H](C)O	nt	-9%	-1%	nt	nt
Cc1ccc(CNC(=O)CC2Nc3c4ccccc4nc(=S)n3C2=O)cc1 (stereo not drawn)	-1%	7%	4%	-34%	5.6µM*
CCCCN(C(=O)CN1C(=O)C2CCCCC2C1=O)c1c(N)n(CCCC)c(=O)[nH]c1=O (stereo not drawn)	nt	-6%	nt	nt	nt
C=C(C)C(=O)Nc1nnc(-c2ccccc2C)s1	-2%	0%	4%	9%	22%
C[N+]1(CC2COC3(CCCCC3)O2)CCCC1 (stereo not drawn)	5%	-5%	-22%	10µM*	17%
CN(C)Cc1cc(O)c(O)c(CN(C)C)c1	nt	nt	nt	-35%[14.2 µM]	-6%
CCn1c(CSc2n[nH]c(N)n2)nc2cc(C(=O)O)ccc21	3%	2%	nt	3.5µM*	6%
Cc1ccc(NC(=O)/C(C#N)=C(\N)C(Cl)(Cl)Cl)nc1	-8%	1%	18%	3.5µM*	0%
COc1ccc2[nH]c(=O)c(CN(C)C(=O)C3CCCCC3)cc2c1	11%[46.1 µM]	4%	4%	4%	28µM*
O=[N+]([O-])c1ccccc1-c1ccc(/C=N/n2cnnc2)o1	-11%[46.1 µM]	-3%	?	4%	-3%[38.3 µM]
CCCS(=O)(=O)c1nnnn1-c1cccc(OC)c1	10µM*	-16%	-5%	-7%	42%[38.3 µM]
O=C(CN(Cc1ccccc1Cl)C(=O)CCC(=O)Nc1nccs1)NCC1CCCO1 (stereo not drawn)	nt	2%	-1%	nt	nt
CC(C)(C)OC(=O)NCCCC[C@H](NC(=O)c1nc[nH]c1C(=O)NC1CCN(C(=O)OC(C)(C)C)CC1)C(=O)OC(C)(C)C	10µM*	-2%	-11%	2%	nt
CC(C)(O)C1Cc2cc(/C=C/C(=O)O)c(O)cc2O1 (stereo not drawn)	-11%	-26%	7%	28µM*	11%
COc1ccccc1-c1cc(C(=O)NC(C)C)no1	-17%[46.1 µM]	-1%	-6%	4%	-9%[38.3 µM]
Cc1ccccc1/C=C/c1cc[n+](C)cc1	-13%	0%	?	22µM*	1%
CC(C)n1cnc2c(N(C)c3ccccc3)nc(N(CCN(C)C)Cc3ccccc3)nc21	10µM*	-3%	7%	1%	nt
O=C(CSc1ncnc2c1oc1ccccc12)NCc1ccco1	?	?	36%	51%	11µM*
COC(=O)C(C(C)=O)C(NC(=O)OC(C)(C)C)c1ccccc1 (stereo not drawn)	nt	nt	nt	-8%	4%
N#CCCSc1ncnc2c1oc1ccccc12	?	2%	51%	-2%	11µM*
C/C(CC(C)(C)C1CCCCC1)=N\NC(N)=S	3.2µM*	-1%	-7%	8%	29%[38.3 µM]
Cn1c(N)c(C(=O)c2ccc(Cl)cc2)c(=O)n(C)c1=O	0%[46.1 µM]	0%	-26%	nt	nt
CCN(C(=O)COC(=O)c1cccc(S(=O)(=O)N2CCOCC2)c1)C1CCS(=O)(=O)C1 (stereo not drawn)	nt	5%	nt	nt	nt
SMILES	NPSR antag	Tb PFK block	MBNL1 CUG block	RGS12 GoLoco inh	IMPase Li cell
N=c1c2c(-c3ccccc3)c(-c3ccccc3)n(Cc3ccco3)c2ncn1Cc1ccccc1	10µM*	2%	4%	10%	50%[38.3 µM]
CCCCCOc1ccc(C(O)C(CN2CCOCC2)c2ccccc2)cc1 (stereo not drawn)	nt	2%	-2%	nt	nt
Cn1c(=O)c(-c2ccccc2)nc2cnc(Oc3ccccc3)nc21	nt	nt	nt	4%	-4%
Cc1cc2c(s1)c(C#N)c(C(=O)NCc1ccccc1F)n2C	nt	-22%	nt	nt	nt
COc1cc(C2C(=O)c3ccccc3C2=O)ccc1O	nt	-3%	?	nt	nt
COc1ccc(C2C(=O)c3ccccc3C2=O)cc1OC	13µM*	-8%	?	-3%	44%
O=C(O)CSc1ccc2ccccc2n1	21%[46.1 µM]	-1%	?	3%	7.1µM*
CCN(CC)C(=O)CSc1nc2c(sc(=S)n2CC)c(=O)n1-c1ccccc1	-28%[46.1 µM]	3%	5%	4%	-10%[38.3 µM]
CC(C(=O)Nc1ccc(OCc2ccccc2)cc1)N1CCCC1 (stereo not drawn)	8%	-5%	0%	-2%	22%
COc1ccc(-c2nn(-c3ccccc3)cc2/C=N/NC(=O)c2ccc3c(c2)OCO3)cc1	-18%[46.1 µM]	1%	3%	6%	2%[38.3 µM]
CC1(O)CCC(C(C)(C)O)CC1 (stereo not drawn)	nt	nt	nt	4%	9%
C/C=C/C(=O)Nc1nnc(-c2ccccc2C)s1	6%	2%	?	14%	10µM*
CCOc1ccc(C(CC(=O)O)NC(=O)c2sc3ccccc3c2Cl)cc1 (stereo not drawn)	?	0%	19%	14%	8.9µM*
COc1ccc(-c2c3c([nH]c(=S)c2C#N)CCC3)cc1	1µM*	?	8%	-3%	7.9µM*
C=C(C)C1Cc2c(ccc(C(=O)O)c2O)O1 (stereo not drawn)	nt	nt	nt	-1%	0%
CN(C)CCCNC(=O)c1ccc(-c2nc(-c3ccc(Cl)cc3)cs2)cc1	10µM*	2%	?	33%	13%[38.3 µM]
COC(=O)/C(=C\c1ccc(O)cc1)c1nc2ccccc2[nH]1	0%	0%	4%	14%	10%
CC(O)C1CCC2C3CCC4CC(O)CCC4(C)C3CCC12C (stereo not drawn)	nt	nt	nt	12%	nt
CCNc1ncc2nc(C)c(=O)n(Cc3cccs3)c2n1	nt	nt	nt	16%	0%
Cc1ccccc1Oc1cc(-n2ncc(Cl)c(Cl)c2=O)ncn1	2.5µM*	0%	nt	-3%	-20%
Cc1cc(C(=O)O)ccc1N/C=C1\CCCC(C)C1=O (stereo not drawn)	-4%[46.1 µM]	0%	?	8%	3%[38.3 µM]
COc1cccc(NC(=S)N2CCC(c3ccc(C)cc3)C2)c1 (stereo not drawn)	nt	-9%	-4%	nt	nt

From PubChem BioAssay
